Test results taken from ChEMBL document CHEMBL3988442, “University of Dundee, Small-Polar-MMV Screening Library” (2021).
For part of these data: Potency and affinity values are given separately.

Tests used:
Design in all cases: scale not given: direction of the effect not stated beside the values
[1] = target: Protein translocase subunit SecA (Escherichia coli (strain K12)) (UniProt P10408); assay: Assay to Identify E. coli SecA ATPase Inhibitors; type: functional; settings: 30 µM
[2] = target: T1, Ubiquitin-activating enzyme e1, putative (Leishmania donovani (strain BPK282A1)) (UniProt E9BSI1); assay: Leishmania donovani Ubiquitin Activating Enzyme (LdE1); type: functional; settings: 30 µM
T1 sequence (whole entry): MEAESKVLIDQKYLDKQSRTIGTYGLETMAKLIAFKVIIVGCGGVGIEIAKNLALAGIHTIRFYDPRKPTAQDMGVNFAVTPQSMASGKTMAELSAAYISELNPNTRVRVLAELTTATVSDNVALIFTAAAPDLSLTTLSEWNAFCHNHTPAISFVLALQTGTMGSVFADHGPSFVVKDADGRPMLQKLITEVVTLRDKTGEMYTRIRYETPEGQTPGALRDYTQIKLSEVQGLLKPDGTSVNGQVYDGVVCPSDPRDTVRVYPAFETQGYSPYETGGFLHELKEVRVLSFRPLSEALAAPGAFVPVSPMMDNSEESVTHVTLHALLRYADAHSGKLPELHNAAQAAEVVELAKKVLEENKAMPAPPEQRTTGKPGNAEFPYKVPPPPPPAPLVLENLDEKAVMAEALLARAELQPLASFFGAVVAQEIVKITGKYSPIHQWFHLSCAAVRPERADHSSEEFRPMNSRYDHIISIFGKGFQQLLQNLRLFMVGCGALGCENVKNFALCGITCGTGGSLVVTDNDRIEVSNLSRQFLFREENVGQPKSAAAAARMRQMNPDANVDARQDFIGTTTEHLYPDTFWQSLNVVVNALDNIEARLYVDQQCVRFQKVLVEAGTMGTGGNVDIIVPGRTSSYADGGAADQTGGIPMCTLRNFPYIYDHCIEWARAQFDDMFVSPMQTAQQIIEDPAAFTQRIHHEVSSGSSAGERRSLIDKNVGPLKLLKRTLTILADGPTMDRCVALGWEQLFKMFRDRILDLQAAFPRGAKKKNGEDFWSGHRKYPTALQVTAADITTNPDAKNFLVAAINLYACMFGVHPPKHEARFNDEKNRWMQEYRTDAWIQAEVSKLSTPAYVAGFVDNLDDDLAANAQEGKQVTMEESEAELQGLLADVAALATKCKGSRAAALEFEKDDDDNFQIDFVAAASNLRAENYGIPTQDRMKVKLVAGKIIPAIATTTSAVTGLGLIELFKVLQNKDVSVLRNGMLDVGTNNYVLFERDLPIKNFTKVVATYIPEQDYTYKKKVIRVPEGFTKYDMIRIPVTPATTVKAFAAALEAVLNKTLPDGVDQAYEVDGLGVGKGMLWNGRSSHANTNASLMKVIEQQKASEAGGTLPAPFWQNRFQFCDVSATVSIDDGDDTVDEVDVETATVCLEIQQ

[3] = target: AMP-activated protein kinase, AMPK (Homo sapiens) (UniProt P54646+O43741+P54619+Q9UGJ0+Q9Y478+Q13131+Q9UGI9); assay: AMP-dependent Kinase enzyme assay. An in vitro enzyme assay that detects ADP turnover that is directly proportional to AMPK activity. This uses naive AMPK that is activated during the assay with MK-8722; type: functional; settings: 30 µM
[4] = target: Sialic acid-binding Ig-like lectin 9 (Homo sapiens) (UniProt Q9Y336); assay: Hs-Siglec9 ALPHAscreen SOP 20170721; settings: 10 µM
Chain of Sialic acid-binding Ig-like lectin 9 (Homo sapiens) (Q9Y336 whole entry): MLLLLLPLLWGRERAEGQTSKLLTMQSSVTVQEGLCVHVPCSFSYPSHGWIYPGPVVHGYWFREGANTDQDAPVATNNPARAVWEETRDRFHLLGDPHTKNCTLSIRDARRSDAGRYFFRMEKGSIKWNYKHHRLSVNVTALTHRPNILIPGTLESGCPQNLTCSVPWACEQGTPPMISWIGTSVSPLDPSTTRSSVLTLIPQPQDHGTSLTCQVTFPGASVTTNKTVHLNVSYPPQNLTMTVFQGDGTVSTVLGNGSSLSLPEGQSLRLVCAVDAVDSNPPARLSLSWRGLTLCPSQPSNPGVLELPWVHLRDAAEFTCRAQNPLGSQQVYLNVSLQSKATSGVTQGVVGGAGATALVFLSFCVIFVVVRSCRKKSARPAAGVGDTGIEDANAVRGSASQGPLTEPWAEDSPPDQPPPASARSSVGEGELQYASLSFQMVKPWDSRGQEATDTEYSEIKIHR

[5] = test system: Trypanosoma cruzi; assay: Trypanosoma cruzi phosphomannomutase and mannose-1-phosphate guanylyltransferase assay; type: functional; settings: 10 µM
[6] = target: T2, Arginase-2, mitochondrial (Homo sapiens) (UniProt P78540); assay: in vitro enzyme assay to detect the production of urea directly proportional to the activity of Arginase II; type: functional; settings: 33.3 µM; further: in the data most compounds retested in dose-response had high values
T2 sequence (whole entry): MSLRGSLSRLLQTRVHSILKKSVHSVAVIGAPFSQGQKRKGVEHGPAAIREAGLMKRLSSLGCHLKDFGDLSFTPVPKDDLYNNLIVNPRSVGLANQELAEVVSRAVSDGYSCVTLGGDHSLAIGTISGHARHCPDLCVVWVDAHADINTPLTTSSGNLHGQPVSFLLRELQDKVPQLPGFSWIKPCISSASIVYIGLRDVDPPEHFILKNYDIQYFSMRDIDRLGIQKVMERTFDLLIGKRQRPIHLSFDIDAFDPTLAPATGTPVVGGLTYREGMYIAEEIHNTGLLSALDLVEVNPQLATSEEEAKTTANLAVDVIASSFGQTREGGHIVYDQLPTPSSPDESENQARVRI

[7] = target: T3, Proteasome subunit beta (Trypanosoma cruzi) (UniProt O96673); assay: Trypanosoma cruzi proteasome chymotrypsin-like activity (TcProtChymo) assay.; further: in the data most compounds retested in dose-response had high values; type: functional; settings: 9.37 µM
T3 sequence (whole entry): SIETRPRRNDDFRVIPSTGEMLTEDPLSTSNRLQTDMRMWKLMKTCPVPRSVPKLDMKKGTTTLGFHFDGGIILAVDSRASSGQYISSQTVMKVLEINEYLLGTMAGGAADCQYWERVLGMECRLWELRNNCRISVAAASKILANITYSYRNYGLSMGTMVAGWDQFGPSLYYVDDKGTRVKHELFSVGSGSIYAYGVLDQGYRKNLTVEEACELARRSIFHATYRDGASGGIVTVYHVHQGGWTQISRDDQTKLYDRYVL

[8] = species: Homo sapiens; assay: To identify inhibition of the IFN signalling (Jak-Stat) pathway via expression of an eGFP reporter gene under the control of an IFN-stimulated response element (ISRE) containing MxA promoter.; type: functional; settings: 30 µM
[9] = target: T4, Tyrosyl-tRNA synthetase, putative (Trypanosoma cruzi (strain CL Brener)) (UniProt Q4DSP6); assay: Trypanosoma cruzi tyrosyl tRNA synthetase (TcYRS) _High Tyrosine SOP; type: functional; settings: 30 µM; further: in the data most compounds retested in dose-response had high values
T4 sequence (whole entry): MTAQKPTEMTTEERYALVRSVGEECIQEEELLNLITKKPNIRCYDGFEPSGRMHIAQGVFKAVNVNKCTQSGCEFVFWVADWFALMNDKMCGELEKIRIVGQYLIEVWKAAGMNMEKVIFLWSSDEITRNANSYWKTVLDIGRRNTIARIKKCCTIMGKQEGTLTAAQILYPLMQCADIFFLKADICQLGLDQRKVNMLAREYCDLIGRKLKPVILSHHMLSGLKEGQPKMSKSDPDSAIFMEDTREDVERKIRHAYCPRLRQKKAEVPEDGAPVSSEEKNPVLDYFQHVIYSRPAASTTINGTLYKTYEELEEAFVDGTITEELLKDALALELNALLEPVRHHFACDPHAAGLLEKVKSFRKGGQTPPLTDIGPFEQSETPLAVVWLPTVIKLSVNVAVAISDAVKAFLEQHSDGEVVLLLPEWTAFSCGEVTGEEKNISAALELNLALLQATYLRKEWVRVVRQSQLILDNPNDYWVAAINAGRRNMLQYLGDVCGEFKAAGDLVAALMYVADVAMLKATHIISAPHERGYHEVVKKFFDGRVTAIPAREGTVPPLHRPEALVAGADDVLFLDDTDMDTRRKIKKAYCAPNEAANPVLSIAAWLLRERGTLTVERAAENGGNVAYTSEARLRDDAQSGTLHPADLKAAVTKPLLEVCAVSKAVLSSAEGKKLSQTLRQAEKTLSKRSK

[10] = target: T4, Tyrosyl-tRNA synthetase, putative (Trypanosoma cruzi (strain CL Brener)); assay: Trypanosoma cruzi tyrosyl tRNA synthetase (TcYRS) SOP; type: functional; settings: 30 µM
[11] = target: Chromo domain-containing protein 1 (Saccharomyces cerevisiae (strain ATCC 204508 / S288c) (Baker's yeast)) (UniProt P32657); assay: ScCHD-1 Enzyme Inhibition Assay; type: functional; settings: 30 µM; further: in the data most compounds retested in dose-response had high values
Chain of Chromo domain-containing protein 1 (Saccharomyces cerevisiae (strain ATCC 204508 / S288c) (Baker's yeast)) (P32657 whole entry, the tested form may be a part): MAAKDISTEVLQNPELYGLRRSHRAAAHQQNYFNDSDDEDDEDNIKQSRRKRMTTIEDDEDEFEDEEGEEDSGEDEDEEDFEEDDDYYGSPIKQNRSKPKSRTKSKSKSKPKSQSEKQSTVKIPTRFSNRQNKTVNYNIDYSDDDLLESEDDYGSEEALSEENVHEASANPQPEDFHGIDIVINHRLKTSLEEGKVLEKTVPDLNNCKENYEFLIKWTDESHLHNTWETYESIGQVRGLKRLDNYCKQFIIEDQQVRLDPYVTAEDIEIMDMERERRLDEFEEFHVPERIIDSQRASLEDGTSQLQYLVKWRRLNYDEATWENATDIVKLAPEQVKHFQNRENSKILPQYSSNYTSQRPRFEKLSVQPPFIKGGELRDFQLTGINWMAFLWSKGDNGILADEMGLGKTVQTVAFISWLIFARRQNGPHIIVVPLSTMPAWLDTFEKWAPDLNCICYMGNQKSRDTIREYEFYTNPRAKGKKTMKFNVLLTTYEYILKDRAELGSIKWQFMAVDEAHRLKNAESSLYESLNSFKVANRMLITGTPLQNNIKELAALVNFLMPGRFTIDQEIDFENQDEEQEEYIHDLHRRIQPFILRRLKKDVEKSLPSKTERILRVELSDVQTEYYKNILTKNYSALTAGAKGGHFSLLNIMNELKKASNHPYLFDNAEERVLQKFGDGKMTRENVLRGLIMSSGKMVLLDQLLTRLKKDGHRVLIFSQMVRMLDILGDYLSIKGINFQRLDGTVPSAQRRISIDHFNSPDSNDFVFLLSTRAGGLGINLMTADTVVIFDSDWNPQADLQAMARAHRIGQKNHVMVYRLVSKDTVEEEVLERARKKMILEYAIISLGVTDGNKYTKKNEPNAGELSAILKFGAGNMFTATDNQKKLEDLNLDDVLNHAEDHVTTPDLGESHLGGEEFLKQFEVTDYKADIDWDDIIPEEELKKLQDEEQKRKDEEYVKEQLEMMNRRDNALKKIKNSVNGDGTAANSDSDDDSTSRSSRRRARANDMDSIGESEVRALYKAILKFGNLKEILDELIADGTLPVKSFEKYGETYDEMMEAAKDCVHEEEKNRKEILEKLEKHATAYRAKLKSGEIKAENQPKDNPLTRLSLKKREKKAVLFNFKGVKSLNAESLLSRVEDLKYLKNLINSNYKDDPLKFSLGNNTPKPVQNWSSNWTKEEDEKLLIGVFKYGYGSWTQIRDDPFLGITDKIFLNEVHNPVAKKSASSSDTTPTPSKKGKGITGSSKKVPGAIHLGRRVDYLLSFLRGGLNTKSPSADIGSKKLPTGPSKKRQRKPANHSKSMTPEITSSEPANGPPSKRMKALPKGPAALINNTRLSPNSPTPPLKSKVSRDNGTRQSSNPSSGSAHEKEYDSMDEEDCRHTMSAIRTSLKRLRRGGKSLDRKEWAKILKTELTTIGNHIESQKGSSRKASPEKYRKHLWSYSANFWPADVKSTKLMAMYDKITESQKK

Chain of Protein translocase subunit SecA (Escherichia coli (strain K12)) (P10408 whole entry): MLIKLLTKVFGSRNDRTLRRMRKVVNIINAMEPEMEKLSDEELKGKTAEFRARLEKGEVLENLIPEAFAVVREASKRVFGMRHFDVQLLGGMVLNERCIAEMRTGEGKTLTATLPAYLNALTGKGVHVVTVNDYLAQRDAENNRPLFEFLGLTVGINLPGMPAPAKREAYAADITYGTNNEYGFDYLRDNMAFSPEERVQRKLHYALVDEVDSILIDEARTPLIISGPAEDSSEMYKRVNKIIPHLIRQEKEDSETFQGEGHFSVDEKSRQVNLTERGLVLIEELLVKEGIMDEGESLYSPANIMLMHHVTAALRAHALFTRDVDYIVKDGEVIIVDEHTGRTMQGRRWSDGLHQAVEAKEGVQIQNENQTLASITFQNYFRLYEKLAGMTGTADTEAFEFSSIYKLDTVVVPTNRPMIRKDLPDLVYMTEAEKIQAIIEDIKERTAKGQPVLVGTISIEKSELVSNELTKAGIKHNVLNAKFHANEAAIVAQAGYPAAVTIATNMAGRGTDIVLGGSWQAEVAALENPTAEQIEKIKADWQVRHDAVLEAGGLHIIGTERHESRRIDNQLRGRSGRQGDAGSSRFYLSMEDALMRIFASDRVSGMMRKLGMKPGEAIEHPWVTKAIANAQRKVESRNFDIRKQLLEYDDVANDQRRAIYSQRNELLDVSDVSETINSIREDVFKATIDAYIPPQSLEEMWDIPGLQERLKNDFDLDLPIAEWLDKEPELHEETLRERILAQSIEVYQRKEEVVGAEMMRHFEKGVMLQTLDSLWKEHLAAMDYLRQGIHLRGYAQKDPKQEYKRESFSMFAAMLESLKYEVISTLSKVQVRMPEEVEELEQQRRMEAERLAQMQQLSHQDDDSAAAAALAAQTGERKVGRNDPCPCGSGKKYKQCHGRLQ

Row | SMILES | Percent Effect [1] | Percent Effect [2] | Percent Effect [3] | Percent Effect [4] | Percent Effect [5] | Percent Effect [6] | Percent Effect [7] | Percent Effect [8] | Percent Effect [9] | Percent Effect [10] | Percent Effect [11]
1 | CC(=O)NCCNC(=O)N(C)Cc1ccc2c(c1)OCCO2 | -3.01% | 0% | -0.74% | -6.13% | -4.92% | 6.1% | 1.79% | 7.44% | 4.95% | 13.4% | -1.92%
2 | CN(C)CCN(C)C(=O)c1cnc2c(c1)nc(-c1ccccc1Cl)n2C | -6.72% | 5.41% | -0.741% | -1.85% | -0.88% | 2.23% | -1.29% | 8.57% | 9.68% | 13.6% | -3.61%
3 | CSCC[C@H](N)C(=O)NCc1cc2n(n1)CCCN(C1CCCCC1)C2 | -0.291% | 12.5% | -5.04% | 5.09% | 4.37% | 36.2% | 13.7% | 2.41% | 4.21% | 12.8% | -3.52%
4 | c1ccc(CN2CCN(Cc3cscn3)CC2)cc1 | -3.29% | 15.6% | 2.52% | 7.55% | 0.49% | 3.58% | 7.2% | 7.07% | 8.57% | 18.8% | -19.7%
5 | CCOc1ccc(CC(=O)N2CCN(c3nccn3C)CC2)cc1 | -0.699% | 13% | 1.57% | 3.44% | -5.62% | -7.1% | 18.6% | 9.26% | 4.23% | 14.1% | -6.41%
6 | Cc1nnc(N2CC[C@H]3C[C@@H](C(=O)NC4CCCC4)O[C@H]3C2)s1 | -5.67% | 0% | 11.8% | -3.34% | -1.66% | 1.59% | 0.738% | 10.7% | -1.08% | 7.69% | 8.63%
7 | CS(=O)(=O)Cc1cccc(C(=O)NCC2Cc3ccccc3O2)c1 (stereo unspecified) | -4.91% | 5.48% | 2.31% | 0.841% | -2.74% | 5.46% | 17.9% | -3.29% | 2.15% | 15% | -4.73%
8 | O=C(Cc1ccccn1)N1CCN(CC2CC2)c2ncccc2C1 | -4.53% | 10.7% | 3.91% | 0.314% | 0.591% | -0.699% | 4.85% | 9.79% | 6.38% | 16.7% | -7.07%
9 | Cc1ccc2cnn(CCC(=O)Nc3c(C)nn(C)c3C)c2c1 | -3.51% | 5.2% | 2.92% | 2.18% | -4.03% | -4.14% | 5.16% | -0.975% | 2.15% | 8.64% | -0.912%
10 | COc1ccccc1C(=O)N1CCCC1Cn1cc(C)cn1 (stereo unspecified) | -3.53% | 18.9% | -13.2% | -6.09% | -4.25% | -2.81% | 4.68% | -3.42% | 11.3% | 18.5% | -4.38%
11 | CCCS(=O)(=O)N1CCC2(CN(c3ccsc3)C(=O)CN2C)C1 (stereo unspecified) | -3.95% | 8.11% | -1% | -0.171% | 2.34% | 5.83% | 10.6% | -4.15% | 9.9% | 6.1% | -1.58%
12 | CCOc1ccc(CN(C)C(=O)NC(C)c2nncn2C)cc1 (stereo unspecified) | 1.14% | 15.3% | -8.94% | 7% | 0.0972% | 4.42% | 18.4% | 11.4% | 7.37% | 5.13% | -0.989%
13 | O=C(NCC1OCCc2cn(CC3CC3)nc21)c1ccsc1 (stereo unspecified) | -5.87% | 18.2% | 2.23% | -1.55% | 3.65% | 1.94% | 12.2% | 8.57% | 2.12% | 14.1% | -7.27%
14 | COCCOc1ccc(NC(=O)C2CCC2)cn1 | -2.7% | 17.7% | 1.58% | -6% | 0.85% | 5.7% | 15.6% | -2.54% | 9.36% | 16.5% | -6.65%
15 | CC(C)N1CCc2c(C#N)c(NCc3ccco3)n3cnnc3c2C1 | -3.81% | 7.89% | 6.37% | -3.12% | -3.8% | 3.55% | 15.4% | -16.1% | 1.06% | 7.79% | -9.63%
16 | Cc1ccc(-c2ncc(C(=O)NCCS(N)(=O)=O)s2)c(C)c1 | -7.16% | 5.41% | -2.36% | 0.84% | -5% | -3.61% | 9.55% | 21.4% | 0.493% | -1.24% | -4.18%
17 | CSCc1cccc(S(=O)(=O)N2CCC(C)CC2)c1 | -5.58% | -4% | 7.56% | 1.46% | -5.5% | -5.11% | 7.39% | 27.8% | -11.6% | -10.3% | -6.13%
18 | CC1(C)CC(N(Cc2ccccc2)Cc2cccnc2)CC(C)(C)N1 | -8.83% | 17.6% | -4.84% | 9.22% | 5.73% | -6.73% | 7.8% | -4.57% | 6.45% | 9.09% | -29.8%
19 | Cc1noc2nc(C3CCN(Cc4ccncc4)CC3)cc(C(F)F)c12 | -9.38% | 1.35% | 1.21% | -1.72% | -0.79% | -4.41% | -4.99% | 39.2% | 2.15% | -1.3% | -4.82%
20 | c1ccc(-c2nnc(CNCCn3cccn3)o2)cc1 | -3.18% | -10.1% | 1.44% | -1.76% | 1.79% | 3.04% | 1.72% | -4.79% | 6.4% | 8.86% | -8.2%
21 | Cc1cc(C)n(CC2CCCCN2CC(=O)Nc2cccnc2)n1 (stereo unspecified) | -6.69% | 13.3% | -13.7% | 36.3% | 9.25% | 12.5% | -1.74% | 6.67% | 0.546% | 16.1% | -6.32%
